SMILES strings stand for the structures. “And” between values parts separate entries of the source, which are not always exact repeats. Identical values can stand only once. Inconclusive results are not listed. Where a call stands in place of a potency, no number is given. The source holds several records for some structures; these can differ, active in one and inactive in another. The source made the active and inactive calls. The call rests on the fitted dose curve; in most records, active means well fitted inhibition curve with a large enough effect; inconclusive means small, poorly fitted or top-dose-only effect; inactive means flat fitted curve, though single readings scatter.
Potency means the concentration at half of the fitted maximal effect.

Glutathione peroxidase 1 (Homo sapiens), sequence (P07203 whole entry, looked up): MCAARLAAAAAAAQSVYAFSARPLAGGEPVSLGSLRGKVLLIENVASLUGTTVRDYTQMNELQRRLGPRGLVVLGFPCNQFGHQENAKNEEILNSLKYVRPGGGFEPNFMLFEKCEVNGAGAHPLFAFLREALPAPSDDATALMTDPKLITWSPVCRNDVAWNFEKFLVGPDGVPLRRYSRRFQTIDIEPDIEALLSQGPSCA

In the assay the target is Glutathione peroxidase 1 (Homo sapiens) (UniProt P07203). The assay can be described thus: Primary qHTS Assay for Inhibitors of Recombinant Selenoprotein Glutathione Peroxidase 1 (GPX1) (AID 1845191). Further: nearly all actives have a fitted effect of over 65% in size. To be noted: recombinant GPX1, GR-coupled NADPH fluorescence, 15 min; series mostly up to 48.8 µM. The procedure, abridged:
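GR-coupled readout: NADPH consumption tracked by fluorescence, ex 340/em 450 nm, at t=0 and after 15 min at RT. Final mix 10 nM GPX1, 1 mM GSH, 0.5 mM CHP, 0.5 mM NADPH, 100 nM GR, 0.01% BSA, following 30 min enzyme–compound preincubation.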
On the technique in general: In qHTS, concentration-response curves come from the screen itself.
For `COc1ccc(OC)c(C(O)CNC(=O)CN)c1` (stereo not drawn), the Potency entry was “inactive”.
Regarding `COc1cc(OC)cc(OC)c1`, the Potency result was “inactive”.
In the case of `CC(=O)OCC(=O)[C@@]1(OC(C)=O)[C@@H](C)C[C@H]2[C@@H]3C[C@H](F)C4=CC(=O)C=C[C@]4(C)[C@@]3(F)[C@@H](O)C[C@@]21C` it was “inactive”.
Turning to `CC(=O)O[C@]1(C(C)=O)CC[C@H]2[C@@H]3C[C@H](C)C4=CC(=O)CC[C@]4(C)[C@H]3CC[C@@]21C`, the Potency entry is “inactive”.
`COc1ccc(CN2CCN(C(c3ccc(F)cc3)c3ccc(F)cc3)CC2)c(OC)c1OC`: the Potency entry is “inactive”.
In the case of `CC(=O)N(O)CCCCCNC(=O)CCC(=O)N(O)CCCCCNC(=O)CCC(=O)N(O)CCCCCN` it was “inactive”; in that of `CC(C)(C)NC(=O)[C@@H]1CN(Cc2cccnc2)CCN1C[C@@H](O)C[C@@H](Cc1ccccc1)C(=O)N[C@H]1c2ccccc2C[C@H]1O`, “inactive”.
Turning to `COC(=O)C1=C(C)NC(C)=C(C(=O)O[C@@H]2CCCN(Cc3ccccc3)C2)[C@@H]1c1cccc([N+](=O)[O-])c1`, the Potency result was “inactive”.
For the compound `Cc1cc2c(cc1CC(=O)c1sccc1S(=O)(=O)Nc1onc(C)c1Cl)OCO2`, the Potency is 18 µM (active) and inactive.
In the case of `CN(C)CCCOc1nn(Cc2ccccc2)c2ccccc12`, the Potency entry is “inactive”.
With `OC(CCN1CCCCC1)(c1ccccc1)c1ccccc1`, the Potency result was “inactive”.
For the compound `COc1cc(NS(C)(=O)=O)ccc1Nc1c2ccccc2nc2ccccc12`, the Potency entry was “inactive and 25.5 µM (active)”.
The entry for `COC(=O)CCc1ccc(OCC(O)CNC(C)C)cc1` (stereo not drawn) is “inactive”.
Regarding `C[C@]12CCC(=O)C=C1[C@@H]1C[C@@H]1[C@H]1[C@@H]3[C@@H]4C[C@@H]4[C@@]4(CCC(=O)O4)[C@@]3(C)CC[C@@H]12`, the Potency result was “inactive”.
The entry for `N[C@H](CO)C(=O)O` is “inactive”; for `CN1[C@@H]2CC[C@H]1CC(OC(=O)c1c[nH]c3ccccc13)C2` (stereo partly drawn) it is “inactive”.
The entry for `C=C1C[C@H]2[C@@H]3C=C(C)C4=CC(=O)CC[C@]4(C)[C@H]3CC[C@]2(C)[C@@]1(OC(C)=O)C(C)=O` is “inactive”; for `O=c1[nH]c(=O)n([C@H]2CCCO2)cc1F` it is “inactive”; for `CCCC(=O)O[C@]1(C(=O)CO)CC[C@H]2[C@@H]3CCC4=CC(=O)CC[C@]4(C)[C@H]3[C@@H](O)C[C@@]21C` it is “inactive”.
The entry for `C[C@H](CCC(=O)O)[C@H]1CC[C@H]2[C@@H]3C(=O)C[C@@H]4CC(=O)CC[C@]4(C)[C@H]3CC(=O)[C@]12C` is “inactive”; for `Clc1ccc2c(c1)CCc1cccnc1C2=C1CCNCC1` it is “inactive”.
In the case of `COC(=O)[C@@H]1CC2=CC(=O)CC[C@]2(C)[C@@]23O[C@@H]2C[C@@]2(C)[C@@H](CC[C@@]24CCC(=O)O4)[C@H]13`, the Potency result is “inactive”.
The entry for `CN1C(CCl)Nc2cc(Cl)c(S(N)(=O)=O)cc2S1(=O)=O` (stereo not drawn) is “inactive”; for `Cc1ccc(Nc2c(F)cccc2Cl)c(CC(=O)O)c1` it is “inactive”; for `OC[C@@H](O)[C@@H](O[C@@H]1O[C@H](CO)[C@H](O)[C@H](O)[C@H]1O)[C@H](O)[C@@H](O)CO` it is “inactive”.
Consider `COc1cccc2c1C(=O)c1c(O)c3c(c(O)c1C2=O)C[C@@](O)(C(C)=O)C[C@@H]3O[C@H]1C[C@H](N)[C@H](O)[C@H](C)O1`, for which the Potency result was “inactive”.
In the case of `CC(C)n1nc(-c2cc3cc(O)ccc3[nH]2)c2c(N)ncnc21` it was “inactive”.
For the compound `CCCCC(=O)O[C@]1(C(=O)CO)CC[C@H]2[C@@H]3CCC4=CC(=O)CC[C@]4(C)[C@H]3[C@@H](O)C[C@@]21C`, the Potency result was “inactive”.
In the case of `COc1c(C)c2c(c(O)c1C/C=C(\C)CCC(=O)O)C(=O)OC2` it was “inactive”.
As to `CCCCC1=NC2(CCCC2)C(=O)N1Cc1ccc(-c2ccccc2-c2nn[nH]n2)cc1`, the Potency result is “inactive”.
With `CCCCCCc1ccc(O)cc1O`, the Potency result is “inactive”.
In the case of `C#C[C@]1(OC(C)=O)CC[C@H]2[C@@H]3CCC4=C[C@@H](OC(C)=O)CC[C@@H]4[C@H]3CC[C@@]21C` it was “inactive”; in that of `Cc1cccn2c(=O)c(-c3nnn[nH]3)cnc12`, “inactive”.
In the case of `Cc1onc(-c2c(Cl)cccc2Cl)c1C(=O)N[C@@H]1C(=O)N2[C@@H]1SC(C)(C)[C@@H]2C(=O)O` it was “inactive”; in that of `COc1ccc(C2C(=O)c3ccccc3C2=O)cc1`, “inactive”; in that of `C[C@]12CC[C@@H]3c4ccc(O)cc4CC[C@H]3[C@@H]1C[C@@H](O)[C@@H]2O`, “inactive”.
The entry for `CCCCS(=O)(=O)N[C@@H](Cc1ccc(OCCCCC2CCNCC2)cc1)C(=O)O` is “inactive”; for `C[C@]12C=CC(=O)C=C1CC[C@@H]1[C@@H]2[C@@H](O)C[C@@]2(C)[C@H]1CC[C@]2(O)C(=O)CO` it is “inactive”.

These data come from PubChem BioAssay (NCATS).
